# In PubChem BioAssay (NCATS):
# Records with an inconclusive call do not appear. Values without a mark were called inactive. Calls of active or inactive are those of the source. Calls follow the shape of the dose curve; as a rule, active = well fitted inhibition curve with a large enough effect; inconclusive = small, poorly fitted or top-dose-only effect; inactive = no such curve, though single readings can be large or run the other way.
# Assay: Primary qHTS for inhibitors of nuclear receptor binding SET domain protein 2 (NSD2) in an RCH-ACV wild type WT cells (2C) (AID 1645877); also: nearly all actives have a fitted effect of over 70% in size
# Details: RCH-ACV (leukaemia line) NSD2 WT (2C) viability, CellTiter-Glo, 72 h; series mostly up to 44.9 µM; activity change, negative = cell killing: at the top concentration
# % is scaled to controls: 0 for no effect and ±100 for the full control effect; potency is read from the fitted curve at half-maximal effect.
SMILES,"activity change, negative = cell killing",outcome,Potency
Cn1c(=O)cc(N2CCCC(N)C2)n(Cc2cc(F)ccc2C#N)c1=O (stereo unspecified),-15.6%,–,–
CC1(C)CCCC2(C)C1CC=C1C(=O)OC(O)C12O (stereo unspecified),-33.2%,–,–
C=CC1C(OC2OC(CO)C(O)C(O)C2O)OC=C(C(=O)OC)C1CC1CC(=O)CC(CCc2ccc(O)cc2)O1 (stereo unspecified),-3.32% [at 17.3 µM],–,–
CC1CCC23COC(=O)C2=CC(O)CC3C1(C)CCC1=CC(O)OC1=O (stereo unspecified),–,inactive,–
CC1(CCOC2OC(CO)C(O)C(O)C2O)CCC23OC2(C1)C(O)CC1C(C)(C(=O)O)CCCC13C (stereo unspecified),-6.92% [at 17.3 µM],–,–
CC(=O)O[C@@H]1C[C@H](O)[C@@]23CO[C@H](O)[C@]1(C)C2C[C@@H](O)[C@]1(C)C3C(=O)[C@H](OC(C)=O)[C@@]2(C)[C@H](c3ccoc3)C[C@H]3O[C@]321 (stereo partly specified),–,–,21.6 nM (active)
C[C@@H]1C(=O)O[C@H]2[C@H](O)C34[C@H]5C[C@@H](C(C)(C)C)C36[C@@H](OC(=O)[C@@H]6O)O[C@@]4(C(=O)O5)[C@@]12O (stereo partly specified),–,inactive [at 17.3 µM],–
C[C@@H]1O[C@@H](O[C@H]2[C@@H](OC(=O)[C@]34CCC(C)(C)CC3C3=CCC5[C@@]6(C)C[C@H](O)[C@H](O[C@@H]7O[C@H](C(=O)O)[C@@H](O)[C@H](O)[C@H]7O)[C@@](C)(C(=O)O)C6CC[C@@]5(C)[C@]3(C)CC4)OC[C@H](O)[C@@H]2O)[C@H](O)[C@H](O)[C@H]1O[C@@H]1OC[C@@H](O)[C@H](O)[C@H]1O (stereo partly specified),-16.7% [at 9.23 µM],–,–
CCC(C)C(=O)OC1CC(O)C23C4OCC5(C(O)CC2C1(C)C(O)O4)C3C(=O)CC1(C)C(c2ccoc2)CC2OC215 (stereo unspecified),–,–,126 nM (active)
CC(=O)OC1C[C@@]2(C)[C@@H](CC[C@@H](C)[C@]23Cc2c(O)cc4c(c2O3)CNC4=O)C(C)(C)[C@@H]1O (stereo partly specified),-24.3% [at 17.3 µM],–,–
C=CC(C)(C)C12C=C(OC)C(=O)N3C(C(C)C)C(=O)NC31N(OC)c1ccccc12 (stereo unspecified),-6.67% [at 17.3 µM],–,–
CC(C)=CC/C=C(\C)[C@H]1CC[C@]2(C)[C@@H]1[C@H](O)C[C@@H]1[C@@]3(C)CC[C@H](O)C(C)(C)[C@@H]3[C@@H](O[C@@H]3O[C@H](CO)[C@@H](O)[C@H](O)[C@H]3O)C[C@]12C,-26.4%,–,–
C[C@H]1CC[C@@H]2N(C1)C[C@@H]1[C@H]([C@@H](O)[C@H](O)[C@]3(O)[C@H]1C[C@@]14OC5(O)[C@@H](C[C@@H](O)[C@@H]31)[C@]4(C)CC[C@@H]5O)[C@]2(C)O,-1.51% [at 17.3 µM],–,–
C[C@@H]1O[C@@H](OC[C@H]2O[C@@H](Oc3cc(O)cc4c3C(=O)C(O)(Cc3ccc(O)cc3)O4)[C@H](O)[C@@H](O)[C@@H]2O)[C@H](O)[C@H](O)[C@H]1O (stereo partly specified),–,inactive [at 17.3 µM],–
C[C@@H]1C[C@@H]([C@@H](O)C(C)(C)O)O[C@H]2C[C@@]3(C)C(=C12)C[C@H](O)[C@H]1[C@@]2(C)CCC(=O)C(C)(C)C2CC[C@@]13C (stereo partly specified),-15.3% [at 17.3 µM],–,–
C=C(C)C1CCC(C)C12CC(O)C1(C)OC1C2OC(=O)C(N)CCC(=O)O (stereo unspecified),-9.62%,–,–
C[C@@H]1C[C@@H]2O[C@H]2/C=C\C=C\C(=O)Cc2c(Cl)c(O)cc(O)c2C(=O)O1,–,–,450 nM (active)
Cc1c(CN2CCN(C(=O)C(C)O)CC2)sc2c(N3CCOCC3)nc(-c3cnc(N)nc3)nc12 (stereo unspecified),–,–,45.9 nM (active)
CC(C)C(N)C(=O)OCCOCn1cnc2c(=O)[nH]c(N)nc21 (stereo unspecified),-22.9%,–,–
C1CCC[C@H]2CCCN3CC[C@@H](CCCCCC[C@@H]4CCCN5CC[C@@H](CC1)O[C@@H]45)O[C@@H]23,-1.13% [at 0.177 µM],–,–
COC(=O)N(C)c1c(N)nc(-c2nn(Cc3ccccc3F)c3ncccc23)nc1N,–,inactive,–
C=C(CCC1=C(C)[C@H]2[C@H](CC3[C@@H]4CC=C5C[C@@H](O)C[C@@H](O)[C@]5(C)C4[C@H](O)C[C@@]32C)O1)CO[C@@H]1O[C@H](CO)[C@@H](O)[C@H](O)[C@H]1O (stereo partly specified),–,–,963 nM (active)
CC1=C(C(=O)O)/C(=C\CO[C@@H]2O[C@H](CO)[C@@H](O)[C@H](O)[C@H]2O)C(OC(=O)/C=C\c2ccc(O)cc2)C1 (stereo partly specified),-10.7% [at 17.3 µM],–,–
CC1CCC2C(C(=O)O)=COC(O[C@@H]3O[C@H](CO)[C@@H](O)[C@H](O)[C@H]3O)C12 (stereo partly specified),-20.7%,–,–
CC(C)=CCC/C(C)=C/Cc1ccc(O)c(C2OC(=O)c3cc(C(=O)O)cc(O)c32)c1O (stereo unspecified),-22.3% [at 17.3 µM],–,–
C[C@@H]1O[C@@H](OC[C@H]2O[C@@H](OC(CCCCc3ccc(O)cc3)CCc3ccc(O)cc3)[C@H](O)[C@@H](O)[C@@H]2O)[C@H](O)[C@H](O)[C@H]1O (stereo partly specified),-13.1% [at 17.3 µM],–,–
